# Inconclusive results are not listed. Active and inactive are the calls of the source.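 Rule for the calls, unless noted: active = RAM network inhibition above 8.4% in each of two replicates, 3 SD over the compound average; inconclusive = above 8.4% inhibition in only one replicate; inactive = 8.4% inhibition or less in each replicate.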
# What was measured:
# [1] = Her2 expression decrease, cell viability multiplex – SKBR3 breast tumor cells, AlphaScreen, ATP viability, primary screen (AID 461;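 active = Her2 level under about 52% in both replicate screens, with viability over 70% of control, limit read from the data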;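 for Her2 level: lower value means less Her2 protein in the cells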;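 for viability: percent of carrier control wells set as 100% viability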); details: SKBR3 Her2 protein level, 18-24 h, measured here: SKBR3 viability, ATP luminescence, at 10 µM
# [2] = target: Receptor tyrosine-protein kinase erbB-2 (Homo sapiens) (UniProt P04626); assay: as above; details: 18-24 h, at 10 µM, stronger effect = lower value
# Receptor tyrosine-protein kinase erbB-2 (Homo sapiens), sequence (P04626 whole entry, looked up): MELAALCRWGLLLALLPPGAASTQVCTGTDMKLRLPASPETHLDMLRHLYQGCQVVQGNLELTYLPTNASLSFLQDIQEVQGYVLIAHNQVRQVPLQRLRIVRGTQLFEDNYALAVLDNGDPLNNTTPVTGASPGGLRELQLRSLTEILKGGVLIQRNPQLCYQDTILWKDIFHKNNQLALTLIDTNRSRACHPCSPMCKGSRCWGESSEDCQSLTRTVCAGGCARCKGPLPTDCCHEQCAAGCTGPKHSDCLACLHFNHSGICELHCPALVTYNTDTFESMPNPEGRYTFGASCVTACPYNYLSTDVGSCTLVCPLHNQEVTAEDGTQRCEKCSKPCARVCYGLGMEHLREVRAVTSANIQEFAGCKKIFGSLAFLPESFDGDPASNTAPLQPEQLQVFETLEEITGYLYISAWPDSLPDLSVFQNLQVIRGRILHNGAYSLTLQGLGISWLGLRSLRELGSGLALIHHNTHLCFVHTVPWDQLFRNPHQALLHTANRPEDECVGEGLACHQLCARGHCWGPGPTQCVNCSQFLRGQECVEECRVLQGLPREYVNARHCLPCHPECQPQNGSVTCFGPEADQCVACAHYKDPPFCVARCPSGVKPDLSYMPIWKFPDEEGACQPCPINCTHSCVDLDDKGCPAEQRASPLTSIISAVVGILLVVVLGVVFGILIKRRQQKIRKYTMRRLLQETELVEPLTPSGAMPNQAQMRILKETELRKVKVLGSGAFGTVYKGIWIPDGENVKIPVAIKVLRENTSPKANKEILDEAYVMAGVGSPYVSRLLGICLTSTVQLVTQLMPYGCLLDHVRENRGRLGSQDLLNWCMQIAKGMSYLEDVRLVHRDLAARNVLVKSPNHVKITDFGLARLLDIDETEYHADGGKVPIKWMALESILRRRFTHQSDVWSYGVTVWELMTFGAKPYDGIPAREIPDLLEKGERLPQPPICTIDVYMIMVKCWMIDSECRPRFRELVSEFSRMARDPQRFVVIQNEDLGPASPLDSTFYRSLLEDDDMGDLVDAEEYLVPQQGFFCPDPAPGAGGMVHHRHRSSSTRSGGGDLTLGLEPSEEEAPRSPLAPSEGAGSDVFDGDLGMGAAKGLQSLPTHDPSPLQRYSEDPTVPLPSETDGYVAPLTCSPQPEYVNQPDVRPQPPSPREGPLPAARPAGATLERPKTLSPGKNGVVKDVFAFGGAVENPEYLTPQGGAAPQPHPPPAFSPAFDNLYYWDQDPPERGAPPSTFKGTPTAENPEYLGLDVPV
# [3] = reduced viability of SK-BR-3 breast cancer cells – cell-based, 24 h, human, pilot screen (AID 572;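 active = viability at or below 10% of carrier control in both of two separate runs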;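 note: compound exposure lasted between 18 and 24 h rather than exactly 24 h; 100% = carrier-treated control wells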); details: SK-BR-3 viability, CellTiter-Glo luminescence, at 10 µM, stronger effect = lower value
# [4] = HUVEC growth inhibition – cell-based, human, primary screen (AID 575;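 active = viability at or below 30% in both replicate assays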;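 note: 100% = median of untreated cell wells with 0.1% DMSO on each plate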); details: HUVEC proliferation, CellTiter-Glo luminescence, 72 h; at 10 µM; stronger effect = lower value
# [5] = H69AR cell proliferation blockers – human, duplicate replicates, primary screen (AID 580;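 active = viability at or under a set limit in both replicates, limit being median viability minus 3 SD, cut at about 48% in these data, passing the limit was not always enough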;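 note: 100% = mean luminescence of untreated wells and 0% = no signal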); details: H69AR lung tumor cells viability, ATP luminescence, 72 h; at 10 µM; stronger effect = lower value
# [6] = MRP1 drug-resistance reversers in H69AR cells – cell-based, doxorubicin co-treatment, pilot screen (AID 601;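 active = viability loss from added drug above about 55%, and viability with drug at most 40%, in both replicates, limit read from the data, passing the limit was not always enough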); details: CellTiter-Glo, 72 h, at 10 µM; for differential viability (reversal): stronger effect = higher value
# [7] = yeast transport mutant growth inhibition pilot in 384-well plates, post-Golgi transport modulator project (AID 636; in the data active = inhibition above about 31%); details: absorbance 615 nm, about 18 h, stronger effect = higher value
# [8] = growth suppression of yeast trafficking mutant, preliminary HTS, modulators of trafficking downstream of Golgi apparatus project, 1536-format plate, OD 615 nm (AID 637; in the data active = inhibition above about 30%); details: yeast transport mutant growth, absorbance 615 nm, 18 h; stronger effect = higher value
# [9] = S. cerevisiae growth inhibition in permissive medium (OD615), pilot counter-assay for S. cerevisiae lifespan shortening project, permissive growth control (AID 705;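 active = growth inhibition above 25% in both replicates, a cutoff set 3 SD above the mean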); details: OD615, 24 h, at 10 µM, stronger effect = higher value
# [10] = S. cerevisiae growth inhibition in restrictive medium, OD615, pilot screen, restrictive growth control, yeast lifespan reduction project (AID 706;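 active = growth inhibition above a set limit, 3 SD over mean compound inhibition, in both replicates, cut at about 43% in these data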;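 note: modified DeaD lifespan yeast strain shifted to restrictive glucose medium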); details: OD615, 48 h, at 10 µM, stronger effect = higher value
# [11] = doxorubicin toxicity protection in MRP-1 cells – H69AR cells, CellTiter-Glo, duplicate, MRP-1 activator project, pilot screen (AID 807;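 active = viability increase at or above a cutoff of the median across tested compounds plus 3 SD, cut at about 8.5% in these data, passing the limit was not always enough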;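 note: compound pretreatment 18-22 h then 72 h combined with doxorubicin; 0% = doxorubicin alone and 100% = vehicle without doxorubicin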); details: H69AR viability with doxorubicin, CellTiter-Glo luminescence; at 10 µM; stronger effect = higher value
# [12] = viability of HCT116 without oncogenic beta-catenin – human colon tumor cells, pilot screen (AID 823;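 active = cell viability at or below a set limit in both duplicate runs, the limit being the all-compound median minus 4 SD, cut at about 23% in these data, passing the limit was not always enough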;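 note: 0% = wells killed by 20 µM Hyamine and 100% = untreated DMSO cell wells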); details: HCT116 beta-catenin knockout viability, CellTiter-Glo, 60 h; at 10 µM; stronger effect = lower value
# [13] = viability of PTEN-null HCT116 cells – cell-based, HCT116 clonal line, CellTiter-Glo, pilot screen (AID 824;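 active = viability at or below 27.92% in each of two runs, the all-compound median minus 4 SD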;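 note: 0% = 20 µM Hyamine control and 100% = vehicle cell control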); details: HCT116 PTEN-deleted viability, 60 h, at 10 µM, stronger effect = lower value
# [14] = RAM pathway blockade in budding yeast – dse1pr::URA3 reporter, 5-FOA selection, pilot screen (AID 869;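 active = inhibition over a set limit, the all-compound mean plus 3 SD, in both replicate runs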;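 note: 0% = DMSO wells with no growth and 100% = 10 µM 1-NA-PP1 with full growth; RAM network block rescues cells from 5-FOA so hits raise OD615 growth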); details: S. cerevisiae dse1pr::URA3 5-FOA growth, OD615, 2 d; at 10 µM; stronger effect = higher value; strain carries analog-sensitive mutant Cbk1 kinase
# [15] = RAM signaling pathway blockade in yeast – S. cerevisiae, Pdr1DBD-CYC8 efflux-inhibited sensitized strain, primary screen (AID 1298);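 note: 0% = DMSO untreated cells without growth and 100% = 10 µM 1-NA-PP1 full growth; higher means more yeast growth rescued from 5-FOA killing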; details: S. cerevisiae cbk1-as DSE1-URA3 strain, 5-FOA growth OD615, 2 d; at 50 µM; stronger effect = higher value
# [16] = H69AR cells + 2 uM doxorubicin, measured here: viability with 2 uM doxorubicin, stronger effect = lower value
# [17] = H69AR cells, compound alone cytotoxicity
Structure (SMILES),viability [1] [%],Her2 level [2],viability [3],viability [4],viability [5],differential viability (reversal) ([6]; H69AR cells + 2 uM doxorubicin),"viability [6, 16] [%]","viability [6, 17] [%]",inhibition [7],inhibition [8],growth inhibition [9],growth inhibition [10],viability increase [11],viability [12],viability [13],inhibition [14],RAM network inhibition [15]
Nc1cc(N)cc(-c2nc3ccccc3o2)c1,100,106% (inactive),100% (inactive),87.3% (inactive),93.7% (inactive),19.1% (inactive),74.7,93.7,-2.4% (inactive),3.17% (inactive),1.61% (inactive),6.39% (inactive),-0.39% (inactive),100% (inactive),95.4% (inactive),2.14% (inactive),0.61% (inactive)
COc1ccc(-c2cnc(SCC(=O)Nc3ccc4c(c3)OCO4)n2Cc2ccco2)cc1,102,70.5% (inactive),102% (inactive),76.9% (inactive),83.4% (inactive),-9.64% (inactive),93.1,83.4,0.39% (inactive),-6.03% (inactive),1.77% (inactive),10.1% (inactive),-3.05% (inactive),67.4% (inactive),67.4% (inactive),1.66% (inactive),0.61% (inactive)
CCN(CC)CCN1C(=O)c2oc3ccc(F)cc3c(=O)c2C1c1ccncc1 (stereo not given),89.5,96.5% (inactive),89.5% (inactive),95.6% (inactive),87.5% (inactive),4.02% (inactive),83.5,87.5,-3.2% (inactive),-8.67% (inactive),-0.15% (inactive),-0.92% (inactive),0.69% (inactive),96.4% (inactive),95.9% (inactive),0.78% (inactive),2.14% (inactive)
COc1ccc(S(=O)(=O)Cc2ccc(C(=O)N3CCOCC3)o2)cc1,106,126% (inactive),106% (inactive),94.2% (inactive),99.5% (inactive),-1.56% (inactive),101,99.5,0% (inactive),-0.83% (inactive),-4.55% (inactive),-13.3% (inactive),-0.14% (inactive),111% (inactive),99.2% (inactive),0.96% (inactive),1.62% (inactive)
CC(C)(O)C#Cc1ccc(C(=O)N2CCN(C(=O)c3ccco3)CC2)cc1,102,88% (inactive),102% (inactive),108% (inactive),96.9% (inactive),8.95% (inactive),87.9,96.9,-3.87% (inactive),2.74% (inactive),-17.3% (inactive),-11.2% (inactive),-0.62% (inactive),92.4% (inactive),99.8% (inactive),0.66% (inactive),2.19% (inactive)
Cc1cc2cc(CCNC(=O)CC(C)C)c(=O)[nH]c2cc1C,102,128% (inactive),102% (inactive),93.3% (inactive),90.2% (inactive),0.865% (inactive),89.4,90.2,-3.73% (inactive),5% (inactive),-7.38% (inactive),-5.57% (inactive),-0.47% (inactive),104% (inactive),97.7% (inactive),0.365% (inactive),0.73% (inactive)
Cn1cc(Cl)c(C(=O)N(Cc2ccccc2)c2ccccn2)n1,98,116% (inactive),98% (inactive),101% (inactive),92.2% (inactive),-1.01% (inactive),93.2,92.2,1.33% (inactive),2.33% (inactive),-8.19% (inactive),-1.84% (inactive),-0.96% (inactive),93.3% (inactive),94.7% (inactive),1.62% (inactive),7.22% (inactive)
CCCc1nnc(NC(=O)NCCN2C(=O)C3C4C=CC(C4)C3C2=O)s1 (stereo not given),110,121% (inactive),110% (inactive),96.6% (inactive),97.8% (inactive),5.61% (inactive),92.2,97.8,1.87% (inactive),-13% (inactive),-2.99% (inactive),6.19% (inactive),-0.68% (inactive),101% (inactive),101% (inactive),-0.135% (inactive),3.27% (inactive)
CCCCSc1nc(CCC)cc(=O)[nH]1,86.5,118% (inactive),86.5% (inactive),91.9% (inactive),88.2% (inactive),-0.345% (inactive),88.5,88.2,2.05% (inactive),-12.5% (inactive),-14.4% (inactive),-14.4% (inactive),-1.29% (inactive),99.6% (inactive),104% (inactive),0.635% (inactive),6.04% (inactive)
Cc1cccc(OCC(=O)N2CCN(C(=O)Cc3ccccc3)CC2)c1,102,94% (inactive),102% (inactive),107% (inactive),97.3% (inactive),-0.125% (inactive),97.5,97.3,-7.33% (inactive),-0.97% (inactive),-11.1% (inactive),-28.1% (inactive),-2.39% (inactive),85.4% (inactive),81.4% (inactive),0.285% (inactive),0.56% (inactive)

# Reference: PubChem BioAssay
